Rows were chosen to be rich in hits. Some 8.1% of all compounds tested hit in one or more screens of this group.
KB-V1 MDR tox – kills drug-selected multidrug resistant KB-V1 cells | hit rate 3.4% among 400,000 | KB-V1 MDR cells viability, CellTiter-Glo, 72 h | Potency, µM (highest dose often 46.1 µM), hits mostly cytotoxic; further: on the % scale 0 is the no-effect control and ±100 the full control effect; nearly all actives have a fitted effect of over 60% in size
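Cytotoxicity toward P-gp-expressing KB-V1 cells was determined as loss of CellTiter-Glo luminescence after 72 h at 37 degrees C. Compounds were tested in quantitative HTS format across a concentration range, with curves fitted to normalized data.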
SW480 rerep – induces DNA re-replication in SW480 colon adenocarcinoma cells | hit rate 1.8% among 340,000 | Potency, µM (doses to about 46.1 µM), inactives show top-dose re-replication activation, actives largely listed as activators | AID 624297 | SW480 DNA re-replication, Hoechst DNA content imaging, 48 h; further: % of control where 0% means no effect; nearly all actives have a fitted effect of over 55% in size
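Image-based read-out: total Hoechst fluorescence of nuclei (405 nm excitation, 500-530 nm emission), with hits raising the fraction of high-intensity nuclei. SW480 colon cells incubated 48 hr with compounds at 37 C.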
MCF10A rereplic – induces DNA re-replication in MCF 10a normal breast cells; MCF 10A DNA re-replication, Hoechst nuclear intensity, 48 h; Potency, µM (titrated, usually from 46.1 µM), for inactives: top-dose activity, positive = re-replication, hits mostly activators; hit rate 2.9% among 350,000; further: % of control where 0% means no effect; nearly all actives have a fitted effect of over 50% in size
ELG1 repair inh – inhibitors of ELG1-dependent DNA repair in HEK293T cells; hit rate 2.3% among 330,000; HEK293T ELG1-luciferase reporter, luminescence, 16 h; DNA damage induced by 5-fluorouridine; Potency, µM (series often up to 46.1 µM), for the others: at the top dose activity change, negative = inhibition, hits mostly inhibitors; further: on the % scale 0 is the no-effect control and ±100 the full control effect; nearly all actives have a fitted effect of over 55% in size
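Step one: seed 2,000 cells per well. Step two: pin-transfer compound or DMSO alongside 5-fluorouridine. Step three: incubate 16 hr, 37 °C, 5% CO2. Step four: add ONE-Glo, wait 30 min, read luminescence.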
KB-3-1 cytotox – KB-3-1 parental cell cytotoxicity; KB-3-1 viability, CellTiter-Glo ATP luminescence, 72 h; Potency, µM (doses to about 46.1 µM), usual class: cytotoxic; hit rate 1.4% among 400,000; AID 1347075; further: on the % scale 0 is the no-effect control and ±100 the full control effect; nearly all actives have a fitted effect of over 60% in size
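KB-3-1 cells, DMEM (no phenol red) + 10% FBS; compound by pin transfer, 72 h, 37 °C. Readout: CellTiter-Glo luminescence after 10 min. Data normalized, curve-fitted.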
Starred values were filed as active, the others as inactive; i = inactive; ? = inconclusive; / = no result shown; [ ] = dose if it differs, or a comment. The call rests on the fitted dose curve; in most records, active means well fitted curve in the direction sought with a large enough effect; inconclusive means small, poorly fitted or top-dose-only effect, or another doubt; inactive means no such curve, though single readings can be large; an effect the other way counts as inactive or inconclusive. Potency means the concentration at half of the fitted maximal effect.

SMILES | KB-V1 MDR tox | SW480 rerep | MCF10A rereplic | ELG1 repair inh | KB-3-1 cytotox
CN(CC(=O)NCCCN1CCOCC1)S(=O)(=O)c1ccc(Cl)cc1 | / | -1% | -5% | 4% | /
CN(C(=O)c1cccc(NC(=O)Cc2cccc(NC(=O)C3CCCN(C(=O)C4CCC4)C3)c2)c1)C1CCC1 (stereo unspecified) | i | 2% | 21% | / | i
CCOC(=O)N1CCC(N2CCCC(C(=O)c3ccc4cc(OC)ccc4c3)C2)CC1 (stereo unspecified) | i | ? | 0% | 23µM* | i
CC(=O)c1sc(NC(=O)c2ccccc2)nc1-c1ccccc1 | i | -56% | 0.65µM* | ? | i
COCCCNC(=O)c1c(N)n(-c2ccccc2)c2nc3ccccc3nc12 | ? | 21µM* | 23µM* | ? | i
C/C(=N/NC(=O)c1ccco1)c1cccc(NC(=O)c2ccc(C)s2)c1 | 10µM* | -2% | 3% | 3% | i
Cc1nnc(SC(C)C(=O)Nc2ccc3ccccc3c2)n1C (stereo unspecified) | i | -17% | 3% | 5% | i
CN(C)CCN1CCN(C2CN(Cc3cn(Cc4ccccc4C(F)(F)F)nn3)S(=O)(=O)C2)CC1 (stereo unspecified) | i | / | / | / | i
O=C(NCC1CCCO1)C(c1ccco1)N(Cc1ccc(F)cc1)C(=O)CN1C(=O)c2ccccc2S1(=O)=O (stereo unspecified) | i | -14% | 1% | 3% | i
Cc1ccc(C)c(OCCSc2nc3ccccc3n2CC(=O)N2CCOCC2)c1 | i | / | / | / | i
CCc1ccccc1S(=O)(=O)Cc1ccc(C(=O)NCCc2ccc(Cl)cc2)o1 | ? | / | / | / | i
COc1ccc(OC)c(C(=O)c2coc3ccc(O)cc23)c1 | 10µM* | ? | ? | 12% | ?
C=CCn1c(SCc2nc3c(c(=O)[nH]c(=O)n3CCCC)n2CCC)nnc1-c1ccccc1 | i | 0% | -2% | 18µM* | i
Cc1ccc(C(=O)C=Cc2cccc(C)c2)cc1 | i | ? | 18µM* | / | i
Cc1cc(C(=O)Nc2c(C)nn(Cc3c(Cl)cccc3Cl)c2C)no1 | 9.2µM* | -1% | -4% | 43% | i
CC1C(=O)N(Cc2cn(CC3CCCCC3)nn2)CCS(=O)(=O)N1Cc1ccc(-c2ccc(Cl)c(Cl)c2)cc1 (stereo unspecified) | i | / | / | / | i
CC1=CC(C)(C)Nc2ccc(OC(=O)CN3C(=O)c4ccccc4C3=O)cc21 | i | 18µM* | 5.8µM* | 13% | ?
COc1ccccc1N1CCN(CCCNC(=O)C2CCCN(c3ncnc4c3nc3n4CCCCC3)C2)CC1 (stereo unspecified) | i | -2% | 8% | 12µM* | i
CCOc1ccc(-n2c(SC(C)C)nc3c(c2=O)SCC3)cc1 | 2.9µM* | 14% | 19% | ? | i
COc1ccc(CN(C)CC(=O)NC2CCCc3ccccc32)cc1OC (stereo unspecified) | ? | 4.1µM* | ? | -9% | i
O=C(c1ccccc1)N1N=C(c2ccc(F)cc2)CC1c1ccc(F)cc1 (stereo unspecified) | i | 6% | 12% | / | i
COc1ccccc1-c1oc2ccccc2c1-c1ccc2c(c1)OCO2 | i | -5% | ? | ? | i
COc1ccc(C(=O)C23CC4CC(C2)CC(C(=O)c2ccc(OC)cc2)(C4)C3)cc1 | i | 3% | -5% | 5.8µM* | i
O=C(CSc1nnc(-c2ccccc2Cl)o1)N1CCCc2ccccc21 | i | / | / | / | ?
O=C(O)CSc1nc2ccc(C(=O)c3ccccc3)cc2[nH]1 | ? | 0%[9.22 µM] | 3% | 4% | i
SMILES | KB-V1 MDR tox | SW480 rerep | MCF10A rereplic | ELG1 repair inh | KB-3-1 cytotox
CN1C(=O)NC(=O)C1c1ccccc1 (stereo unspecified) | ? | -4% | -30% | / | i
Cc1c(C(=O)Nc2cccc(Cl)c2)sc2nc3n(c(=O)c12)N=C(c1cccc(Br)c1)CS3 | i | / | / | / | i
O=c1ccc(-c2ccccc2)nn1Cc1ccccc1 | i | 5% | -5% | / | i
CCN(CC)c1ccc(/C=N/NC(=O)c2cccc(S(=O)(=O)Nc3ccccc3OC)c2)cc1 | i | 2% | 16µM* | 9% | i
CCCc1c(-c2ccc(Cl)cc2)ncn1Cc1ccccc1OC | 18µM* | / | / | / | 16µM*
O=C(NCCc1ccc(F)cc1)c1ccc2c(=O)n3c(nc2c1)CCC3 | ? | 103% | -1% | ? | i
COC(=O)c1c(NC(=O)/C=C/C(=O)O)sc(C)c1-c1ccc(C(C)C)cc1 | ? | 15µM* | 3.3µM* | -18% | 21µM*

Compound activity (PubChem)
